Compound activity as filed in PubChem BioAssay.
An excerpt weighted towards active compounds, which were near 3.3% of everything screened.
Sm TGR block = S. mansoni TGR enzyme inhibition; purified TGR, DTNB reduction, TNB absorbance 405 nm; Potency, µM (top dose mostly 114 µM), for inactives: at the top dose activity change, negative = inhibition, actives largely listed as inhibitors; 3% of 360,000 active; also: nearly all actives have a fitted effect of over 60% in size
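TGR 20 nM + NADPH 100 uM (dispensed conc.), cpd preinc 15 min RT; start with NADPH (500 uM addition) then DTNB (15 mM addition). Kinetic TNB absorbance, 405 nm filter. Four-parameter Hill fit across titration.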
AmpC detergent = AmpC beta-lactamase inhibition with detergent present | AmpC hydrolysis of nitrocefin, absorbance 480 nm, 0.01% Triton | Potency, µM (doses to about 114 µM), inactives show at the top dose activity change, negative = inhibition, most hits filed as inhibitors | AID 485294 | 0.041% of 370,000 active | P00811;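 also: 0% = no-compound wells and -100% = no-enzyme wells; nearly all actives have a fitted effect of over 25% in size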
Target sequence (P00811 whole entry, looked up): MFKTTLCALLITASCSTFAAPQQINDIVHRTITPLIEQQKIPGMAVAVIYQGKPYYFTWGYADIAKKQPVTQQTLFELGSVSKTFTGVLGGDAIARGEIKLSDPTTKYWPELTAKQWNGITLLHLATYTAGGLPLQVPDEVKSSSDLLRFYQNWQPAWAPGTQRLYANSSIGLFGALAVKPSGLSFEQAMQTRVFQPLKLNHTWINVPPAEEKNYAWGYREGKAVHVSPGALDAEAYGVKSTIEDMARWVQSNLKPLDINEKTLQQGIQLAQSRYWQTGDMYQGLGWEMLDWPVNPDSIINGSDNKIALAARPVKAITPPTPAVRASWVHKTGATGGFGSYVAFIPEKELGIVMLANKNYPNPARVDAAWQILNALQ
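20 mM phosphate pH 7.0 + 0.01% (detergent screen) or 0.0001% Triton X-100; 5.3 nM AmpC reagent; cpd preinc 15 min RT; nitrocefin (800 uM stock) to start; A480 q20 s × 4 min; Activity was normalised to no-enzyme and no-compound control wells.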
AmpC inh no detg = AmpC beta-lactamase inhibition without detergent; 0.52% of 330,000 active; Potency, µM (series often up to 57.1 µM), for inactives: top-dose activity change, negative = inhibition, actives largely listed as inhibitors; P00811; AmpC nitrocefin hydrolysis, absorbance 480 nm, 0.0001% Triton;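 also: plate controls were no compound for no effect and no enzyme for full effect; nearly all actives have a fitted effect of over 20% in size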
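20 mM phosphate pH 7.0 + 0.01% (detergent screen) or 0.0001% Triton X-100; 5.3 nM AmpC reagent; cpd preinc 15 min RT; nitrocefin (800 uM stock) to start; A480 q20 s × 4 min; Activity was normalised to no-enzyme and no-compound control wells.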
* = called active by the depositor. Calls follow the shape of the dose curve; as a rule, active = well fitted curve in the direction sought with a large enough effect; inconclusive = small, poorly fitted or top-dose-only effect, or another doubt; inactive = no such curve, though single readings can be large; an effect the other way counts as inactive or inconclusive. Unless noted, % is scaled to controls: 0 for no effect and ±100 for the full control effect; potency is read from the fitted curve at half-maximal effect.

CCCOCc1ccc(O)c2ncccc12 was read as Sm TGR block 28µM*, AmpC detergent -7% and AmpC inh no detg -9%.
For O=C(CN1C(=O)NC(Cc2ccccc2)C1=O)Nc1ccccc1F (stereo not drawn) the results were Sm TGR block 2%, AmpC detergent inconclusive and AmpC inh no detg -11%.
O=C(c1ccc(S(=O)(=O)Cc2ccccc2Cl)c([N+](=O)[O-])c1)N1CCN(c2ccccn2)CC1 was read as Sm TGR block 7.9µM*, AmpC detergent -5% and AmpC inh no detg 23%.
Screening Cc1ccc(CNC(=O)c2ccc(CSCc3ccccc3C)o2)cc1 returned Sm TGR block -17% and AmpC detergent -3%.
Cc1ccccc1NC(=O)CN(c1ccc(Cl)cc1Cl)S(=O)(=O)c1ccccc1 was read as Sm TGR block 4% and AmpC detergent 0%.
For O=[N+]([O-])c1cc(C2Nc3cccc4cccc(c34)N2)ccc1Cl the results were Sm TGR block -26%, AmpC detergent -7% and AmpC inh no detg -39%.
O=C(NCCCc1nc2ccccc2n1Cc1cccc(Cl)c1)c1ccco1 was read as Sm TGR block -18% and AmpC detergent -4%.
For Cn1c(=O)c([N+](=O)[O-])c(Cl)c2ccccc21 the results were Sm TGR block 0.45µM*, AmpC detergent inconclusive and AmpC inh no detg -19%.
For CCc1ccc(NC(=O)C2CCN(S(=O)(=O)c3cccc(-c4noc(C)n4)c3)CC2)cc1 the results were Sm TGR block 1% and AmpC detergent -3%.
Screening COc1cccc(-c2nc(CS(=O)(=O)CC(=O)NC3CC3)c(C)o2)c1 returned Sm TGR block inconclusive, AmpC detergent -4% and AmpC inh no detg -5%.
`c1cncc(-c2nc3ccccc3[nH]2)c1` gave Sm TGR block 6%, AmpC detergent -11% and AmpC inh no detg -16%.
For Cc1ccc(-n2c(=O)c3cccnc3n2CC(=O)Nc2cccc(C)c2C)cc1 the results were Sm TGR block 1% and AmpC detergent 4%.
`Cc1c(NC(=O)CN2C(=O)C3C4C=CC(C4)C3C2=O)c(=O)n(-c2ccccc2)n1C` (stereo not drawn) gave Sm TGR block -7%, AmpC detergent 5% and AmpC inh no detg -7%.
`Cc1ccc(C(=O)NC(=C(Cl)Cl)S(=O)(=O)c2ccc(C)cc2)cc1` gave Sm TGR block 18µM*, AmpC detergent -1% and AmpC inh no detg -14%.
For CC(C)CC(=O)N(Cc1ccccc1)S(=O)(=O)c1ccc2c(c1)oc(=O)n2C the results were Sm TGR block -2% and AmpC detergent 11%.
`O=C(CCCn1ccc2cc(S(=O)(=O)N3CCCC3)ccc21)NCc1ccc(Cl)cc1` gave Sm TGR block 6% and AmpC detergent inconclusive.
CCOc1ccc(NC(=O)c2ccc(NC(=O)N3CCSc4ncccc43)cc2)cc1 was read as Sm TGR block 0% and AmpC detergent 13%.
`Cc1ccc(NC(=O)CC2SC3=NCCCN3C2=O)c(C)c1` (stereo not drawn) gave Sm TGR block 2.8µM*, AmpC detergent -14% and AmpC inh no detg -2%.
CCN1CCN(C(c2ccc(F)cc2)c2c(O)cc(C)n(CCOC)c2=O)CC1 (stereo not drawn) was read as Sm TGR block 4.5µM* and AmpC detergent 9%.
COc1ccc(N2CCC(CNS(=O)(=O)c3cccc(C(F)(F)F)c3)C2)cc1 (stereo not drawn) was read as Sm TGR block 32µM*, AmpC detergent -9% and AmpC inh no detg -19%.
For COc1cc(NS(=O)(=O)c2ccc(NC(=S)NC(=O)c3ccc(F)cc3)cc2)nc(OC)n1 the results were Sm TGR block 32µM*, AmpC detergent -8% and AmpC inh no detg -44%.
`O=C(CSc1nnc(C2CC2)n1-c1ccccc1)N1CCCC1` gave AmpC inh no detg 32%.
Cc1ccc(C2CC(=O)Oc3cc(O)ccc32)cc1 (stereo not drawn) was read as Sm TGR block 2%, AmpC detergent 0% and AmpC inh no detg 2%.
Screening Oc1ccc(COCc2ccccc2)c2cccnc12 returned Sm TGR block 35µM*, AmpC detergent -13% and AmpC inh no detg -25%.
COc1ccc(NC(=O)C(=O)NCCc2csc3nc(-c4ccccc4F)nn23)cc1OC was read as Sm TGR block 1% and AmpC detergent 18%.
